An excerpt weighted towards active compounds, which were near 4.2% of everything screened.
CHOP inh – inhibitors of CHOP induction in ER stress response | AID 2732 | CHO-K1 CHOP-promoter luciferase, tunicamycin-induced, 15-18 h | 3.8% of 220,000 active | inhibition, % at 10 µM;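 active = compounds that reduced the stress-induced luciferase reporter signal by more than about 70% of percent inhibition, limit read from the data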;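 also: 0% = tunicamycin plus vehicle and 100% = wells without tunicamycin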
S1P4 ag – activates the human S1P4 receptor; O95977; 0.35% of 220,000 active; activation, % at 4.98 µM; AID 1509; S1P4-expressing cell line, agonist reporter assay; in the data active = activation above about 11%;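 also: 0% = DMSO vehicle and 100% = reference agonist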
Target sequence (O95977 whole entry, looked up): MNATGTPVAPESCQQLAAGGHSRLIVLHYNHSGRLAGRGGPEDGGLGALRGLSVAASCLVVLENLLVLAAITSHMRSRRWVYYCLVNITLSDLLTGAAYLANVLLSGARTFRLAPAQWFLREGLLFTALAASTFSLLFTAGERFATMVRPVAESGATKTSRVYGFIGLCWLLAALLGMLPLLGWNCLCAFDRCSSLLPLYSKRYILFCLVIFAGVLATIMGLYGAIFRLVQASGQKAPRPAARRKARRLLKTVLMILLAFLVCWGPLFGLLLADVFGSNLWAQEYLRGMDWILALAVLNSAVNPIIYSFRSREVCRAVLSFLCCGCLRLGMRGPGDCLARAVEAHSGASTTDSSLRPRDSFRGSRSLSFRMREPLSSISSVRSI
Hsp70 act – transcriptional activators of Hsp70. activation, % at 10 µM. 0.04% of 200,000 active. HeLa Hsp70 promoter luciferase reporter, luminescence; scaled: vehicle 0, proteasome-inhibitor control 100%. AID 1203;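 active = activation above the mean across all tested compounds plus 3 SD, cutoff set per campaign, cut at about 5.5% in these data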;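 also: 100% = MG132 at 30 µM as the positive control and 0% = DMSO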
S1P4 antagonist – antagonists of human S1P4 receptor; O95977; S1P4-expressing cells, antagonist mode, reporter read-out; inhibition, % at 4.98 µM; 0.26% of 220,000 active; AID 1510; in the data active = inhibition above about 29%;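 also: 0% = wells stimulated with agonist and 100% = vehicle wells without agonist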
Active calls of the source: *.

`CC(=O)N(C(C)=O)c1nc(-c2ccccc2)cn1/N=C/c1cccc([N+](=O)[O-])c1` gave CHOP inh 91.8*, S1P4 ag 1.4 and S1P4 antagonist -12.9.
For O=C(c1cccs1)N1CCN(CCCc2ccccc2)CC1 the results were CHOP inh 75.3*, S1P4 ag -0.5, Hsp70 act -0.4 and S1P4 antagonist 2.0.
Screening CCOc1cc(/C=N\NC(=O)c2ccc(NC(=O)C(C)(C)C)cc2)ccc1OC(=O)c1ccc(C)cc1 returned CHOP inh 82.8*, S1P4 ag -0.4, Hsp70 act -0.1 and S1P4 antagonist -9.3.
For O=[N+]([O-])c1nn(-c2ccc3c(c2)OCCO3)n(O)c1=NCCC1=CCCCC1 the results were CHOP inh 85.6*, S1P4 ag -1.9, Hsp70 act -0.1 and S1P4 antagonist 7.1.
`O=C(CCCN1C(=O)c2ccccc2C1=O)Nc1c(C(=O)C2CC2)oc2ccccc12` gave CHOP inh 10.3, S1P4 ag 1.7, Hsp70 act 0.0 and S1P4 antagonist -5.3.
`O=C(Nc1cccc(-c2nc3cccnc3s2)c1)c1ccc(Cl)nc1` gave CHOP inh 80.8*, S1P4 ag 1.8 and S1P4 antagonist -13.8.
`C(=N\Nc1nc2ccccc2[nH]1)/c1cccc2nccnc12` gave CHOP inh 70.7*, S1P4 ag 0.7 and S1P4 antagonist -1.2.
Cc1ccc(-c2nc3cc(NC(=O)C(C)C)ccc3o2)cc1 was read as CHOP inh 33.0, S1P4 ag -2.2, Hsp70 act -0.2 and S1P4 antagonist -18.1.
COC(=O)C(C)Oc1ccc(-c2nccc(-c3cccs3)n2)cc1 (stereo unspecified) was read as CHOP inh 91.5*, S1P4 ag -1.3, Hsp70 act 0.1 and S1P4 antagonist 6.8.
`COc1ccc(CCNC(=O)c2ccc3c(SCC(=O)O)c4c(nc3c2)CCCC4)cc1OC` gave CHOP inh -4.3, S1P4 ag 3.1, Hsp70 act -0.4 and S1P4 antagonist -11.3.
For Cc1cccc(C)c1NC(=O)c1sccc1SCc1cccc(C(F)(F)F)c1 the results were CHOP inh 82.0*, S1P4 ag 0.4, Hsp70 act 0.0 and S1P4 antagonist -0.9.
Screening O=C(CSc1nnc(-c2ccc(Br)cc2)o1)Nc1cccc2ccccc12 returned CHOP inh 70.2*, S1P4 ag -0.4, Hsp70 act -0.2 and S1P4 antagonist -18.5.
Screening O=C(O)CC/C(=C\c1ccccc1[N+](=O)[O-])c1nc2ccccc2s1 returned CHOP inh 19.3, S1P4 ag 1.2, Hsp70 act 0.0 and S1P4 antagonist 0.6.
For CCOC(=O)c1c(C)[nH]c(C(=O)OCC(=O)Nc2ccc(OC)c(Cl)c2)c1C the results were CHOP inh 87.0*, S1P4 ag 1.3, Hsp70 act -0.2 and S1P4 antagonist -14.4.
Screening CCN(Cc1ccccc1)C(=O)CCc1nc(-c2ccc(C)cc2)no1 returned CHOP inh 70.5*, S1P4 ag -2.1, Hsp70 act 0.1 and S1P4 antagonist -8.2.
For Cc1cccc(-n2cc(CN(C)Cc3nccn3C)c(-c3cccc(F)c3)n2)c1 the results were CHOP inh 34.9, S1P4 ag 2.2, Hsp70 act -0.4 and S1P4 antagonist -13.1.
`O/N=C/c1ccc(-c2cc(Cl)ccc2Cl)o1` gave CHOP inh 95.6*, S1P4 ag 0.7, Hsp70 act -0.3 and S1P4 antagonist -22.3.
For COc1ccc(-c2cc(C(=O)Nc3c(C)nn(Cc4ccccc4)c3C)no2)cc1 the results were CHOP inh 75.7*, S1P4 ag -1.6, Hsp70 act -0.3 and S1P4 antagonist -1.5.
For COc1ccccc1CN1C[C@@H]2C[C@@H](c3ccc(Cl)cc3)N3CCC[C@@]23C1=O the results were CHOP inh 44.7, S1P4 ag 0.6, Hsp70 act -0.3 and S1P4 antagonist -16.0.
Screening COc1ccc2nc(NC(=O)CSc3nc4ccccc4o3)sc2c1 returned CHOP inh 71.9*, S1P4 ag 0.8, Hsp70 act -0.1 and S1P4 antagonist -2.9.
Screening CCCCCCCCOC(=O)c1c(CSC(=N)N)n(C)c2cc(Br)c(OC(C)=O)cc12 returned CHOP inh 99.8*, S1P4 ag 0.3 and S1P4 antagonist 1.3.
Cc1cccc(C2c3[nH]c4ccccc4c3CCN2C(=O)c2ocnc2C)n1 (stereo unspecified) was read as CHOP inh 4.1, S1P4 ag 3.8, Hsp70 act 0.0 and S1P4 antagonist -6.9.
Screening CCOC(=O)c1sc(NC(=O)CSc2nc3c(cc2C#N)CCCCCC3)c(C#N)c1C returned CHOP inh 71.5*, S1P4 ag 0.1, Hsp70 act -0.4 and S1P4 antagonist 1.0.
COC(=O)C1=C(C(=O)OC)SC2(S1)C(C(=O)OC)=C(C(=O)OC)SC1=C2c2cc(C)ccc2NC1(C)C was read as CHOP inh 73.2*, S1P4 ag 0.7, Hsp70 act -0.2 and S1P4 antagonist 9.6.
Screening Cc1cccc(OCC(=O)Nc2ccc3c4c(cccc24)CC3)c1C returned CHOP inh -31.1, S1P4 ag 0.6, Hsp70 act -0.3 and S1P4 antagonist -5.2.
Screening Cc1ccc(C)c2c1[nH]c1ccc([N+](=O)[O-])cc12 returned CHOP inh 81.9*, S1P4 ag 0.3, Hsp70 act 0.3 and S1P4 antagonist -10.8.
`COc1ccc(C(=O)NCCc2nnc(SCC(=O)Nc3ccccc3)n2C)cc1` gave CHOP inh 22.5, S1P4 ag 1.5, Hsp70 act -0.1 and S1P4 antagonist -2.6.
`CCOC(=O)c1sc(NC(=O)CSc2n[nH]c(-c3ccc(Cl)cc3Cl)n2)c(C#N)c1C` gave CHOP inh 75.3*, S1P4 ag 0.2, Hsp70 act -0.2 and S1P4 antagonist -23.1.
`O=C(CCN1CCCCC1)c1ccccc1` gave CHOP inh -11.1, S1P4 ag 1.1, Hsp70 act -0.3 and S1P4 antagonist -16.0.
Screening COCCn1c(SCC(=O)NCCc2ccccc2)nnc1-c1ccco1 returned CHOP inh 39.9, S1P4 ag 0.7, Hsp70 act -0.4 and S1P4 antagonist -3.5.
`CCCCCCNC(=O)c1c(O)c2ccccc2[nH]c1=O` gave CHOP inh 87.7*, S1P4 ag -0.1, Hsp70 act -0.3 and S1P4 antagonist 9.3.
For Cn1c(C(=O)N2CCCC(C(=O)NCCCSC3CCCCC3)C2)cc2sccc21 (stereo unspecified) the results were CHOP inh 73.5*, S1P4 ag 0.5, Hsp70 act -0.1 and S1P4 antagonist 4.2.
Screening O=S1(=O)CCC(NS(=O)(=O)c2cccc3cccnc23)C1 (stereo unspecified) returned CHOP inh -5.7, S1P4 ag -2.0, Hsp70 act -0.2 and S1P4 antagonist -4.2.
For CSc1ccc(CN(C)CC(=O)Nc2ccccc2Br)cc1 the results were CHOP inh 57.4, S1P4 ag 0.9, Hsp70 act -0.3 and S1P4 antagonist -18.0.
For O=S(=O)(Nc1ncccn1)c1ccc(NC(=S)NCCc2ccccc2)cc1 the results were CHOP inh 3.6, S1P4 ag 1.1, Hsp70 act 0.0 and S1P4 antagonist -13.3.
